Measured values from ChEMBL document CHEMBL3988442, “University of Dundee, Small-Polar-MMV Screening Library” (2021).
For part of these data: Measured potencies and affinities stand elsewhere.

Assays:
Parameters in all cases: scale not given: direction of the effect not stated beside the values
[1] = molecular target: Protein translocase subunit SecA (Escherichia coli (strain K12)) (UniProt P10408); assay: Assay to Identify E. coli SecA ATPase Inhibitors; assay type: functional; details: 30 µM
[2] = molecular target: T1, Ubiquitin-activating enzyme e1, putative (Leishmania donovani (strain BPK282A1)) (UniProt E9BSI1); assay: Leishmania donovani Ubiquitin Activating Enzyme (LdE1); assay type: functional; details: 30 µM
T1 sequence (whole entry): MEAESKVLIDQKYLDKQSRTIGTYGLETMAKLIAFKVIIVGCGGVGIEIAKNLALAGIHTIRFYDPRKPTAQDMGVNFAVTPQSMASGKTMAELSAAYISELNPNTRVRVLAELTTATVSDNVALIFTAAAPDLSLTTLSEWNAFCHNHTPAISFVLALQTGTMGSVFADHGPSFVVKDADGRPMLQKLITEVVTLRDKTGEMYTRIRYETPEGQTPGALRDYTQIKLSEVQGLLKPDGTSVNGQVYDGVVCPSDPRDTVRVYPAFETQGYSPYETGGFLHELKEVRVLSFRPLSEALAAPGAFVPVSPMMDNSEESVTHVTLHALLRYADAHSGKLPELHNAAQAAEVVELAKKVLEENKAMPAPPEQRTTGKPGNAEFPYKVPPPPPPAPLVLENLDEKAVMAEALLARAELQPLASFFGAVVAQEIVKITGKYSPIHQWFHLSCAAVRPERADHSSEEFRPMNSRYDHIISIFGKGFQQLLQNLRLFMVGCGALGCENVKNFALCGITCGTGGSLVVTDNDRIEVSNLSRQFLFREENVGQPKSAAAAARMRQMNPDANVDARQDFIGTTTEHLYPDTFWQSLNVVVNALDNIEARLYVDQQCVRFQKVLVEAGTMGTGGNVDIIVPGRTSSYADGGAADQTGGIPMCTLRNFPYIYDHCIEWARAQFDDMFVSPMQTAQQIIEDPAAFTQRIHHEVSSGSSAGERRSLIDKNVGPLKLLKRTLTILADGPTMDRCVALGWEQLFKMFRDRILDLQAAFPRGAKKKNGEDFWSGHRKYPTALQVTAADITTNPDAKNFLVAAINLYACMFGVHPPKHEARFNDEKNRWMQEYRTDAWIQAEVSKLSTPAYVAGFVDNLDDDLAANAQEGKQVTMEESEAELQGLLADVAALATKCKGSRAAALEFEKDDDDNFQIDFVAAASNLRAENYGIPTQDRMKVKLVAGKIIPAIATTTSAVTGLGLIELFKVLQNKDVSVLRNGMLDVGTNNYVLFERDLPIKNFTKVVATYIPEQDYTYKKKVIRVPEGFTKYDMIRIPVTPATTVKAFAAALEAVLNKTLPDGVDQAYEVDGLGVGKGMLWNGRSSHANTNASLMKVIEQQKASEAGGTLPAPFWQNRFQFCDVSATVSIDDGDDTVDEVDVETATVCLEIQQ

[3] = molecular target: AMP-activated protein kinase, AMPK (Homo sapiens) (UniProt P54646+O43741+P54619+Q9UGJ0+Q9Y478+Q13131+Q9UGI9); assay: AMP-dependent Kinase enzyme assay. An in vitro enzyme assay that detects ADP turnover that is directly proportional to AMPK activity. This uses naive AMPK that is activated during the assay with MK-8722; assay type: functional; details: 30 µM
[4] = molecular target: Sialic acid-binding Ig-like lectin 9 (Homo sapiens) (UniProt Q9Y336); assay: Hs-Siglec9 ALPHAscreen SOP 20170721; details: 10 µM
Trypanosoma cruzi = assay: Trypanosoma cruzi phosphomannomutase and mannose-1-phosphate guanylyltransferase assay; assay type: functional; details: 10 µM
[5] = molecular target: T2, Arginase-2, mitochondrial (Homo sapiens) (UniProt P78540); assay: in vitro enzyme assay to detect the production of urea directly proportional to the activity of Arginase II; assay type: functional; details: 33.3 µM; note: in the data most compounds retested in dose-response had high values
T2 sequence (whole entry): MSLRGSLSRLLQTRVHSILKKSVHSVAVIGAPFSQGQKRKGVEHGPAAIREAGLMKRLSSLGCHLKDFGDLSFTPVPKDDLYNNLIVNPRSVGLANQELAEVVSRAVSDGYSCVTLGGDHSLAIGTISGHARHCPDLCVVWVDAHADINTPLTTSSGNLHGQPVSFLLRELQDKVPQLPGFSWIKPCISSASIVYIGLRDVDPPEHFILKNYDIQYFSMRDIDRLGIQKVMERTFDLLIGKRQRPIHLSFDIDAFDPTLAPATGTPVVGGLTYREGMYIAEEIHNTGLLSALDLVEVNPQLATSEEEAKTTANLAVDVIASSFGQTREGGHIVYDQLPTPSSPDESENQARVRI

[6] = molecular target: T3, Proteasome subunit beta (Trypanosoma cruzi) (UniProt O96673); assay: Trypanosoma cruzi proteasome chymotrypsin-like activity (TcProtChymo) assay.; note: in the data most compounds retested in dose-response had high values; assay type: functional; details: 9.37 µM
T3 sequence (whole entry): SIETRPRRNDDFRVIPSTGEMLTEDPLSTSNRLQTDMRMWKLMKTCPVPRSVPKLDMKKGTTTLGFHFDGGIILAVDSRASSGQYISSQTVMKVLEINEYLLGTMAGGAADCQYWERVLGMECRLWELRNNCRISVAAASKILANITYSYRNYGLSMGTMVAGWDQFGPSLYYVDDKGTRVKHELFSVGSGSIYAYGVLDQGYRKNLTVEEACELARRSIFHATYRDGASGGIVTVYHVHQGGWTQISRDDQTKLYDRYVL

Homo sapiens = organism: Homo sapiens; assay: To identify inhibition of the IFN signalling (Jak-Stat) pathway via expression of an eGFP reporter gene under the control of an IFN-stimulated response element (ISRE) containing MxA promoter.; assay type: functional; details: 30 µM
[7] = molecular target: T4, Tyrosyl-tRNA synthetase, putative (Trypanosoma cruzi (strain CL Brener)) (UniProt Q4DSP6); assay: Trypanosoma cruzi tyrosyl tRNA synthetase (TcYRS) _High Tyrosine SOP; assay type: functional; details: 30 µM; note: in the data most compounds retested in dose-response had high values
T4 sequence (whole entry): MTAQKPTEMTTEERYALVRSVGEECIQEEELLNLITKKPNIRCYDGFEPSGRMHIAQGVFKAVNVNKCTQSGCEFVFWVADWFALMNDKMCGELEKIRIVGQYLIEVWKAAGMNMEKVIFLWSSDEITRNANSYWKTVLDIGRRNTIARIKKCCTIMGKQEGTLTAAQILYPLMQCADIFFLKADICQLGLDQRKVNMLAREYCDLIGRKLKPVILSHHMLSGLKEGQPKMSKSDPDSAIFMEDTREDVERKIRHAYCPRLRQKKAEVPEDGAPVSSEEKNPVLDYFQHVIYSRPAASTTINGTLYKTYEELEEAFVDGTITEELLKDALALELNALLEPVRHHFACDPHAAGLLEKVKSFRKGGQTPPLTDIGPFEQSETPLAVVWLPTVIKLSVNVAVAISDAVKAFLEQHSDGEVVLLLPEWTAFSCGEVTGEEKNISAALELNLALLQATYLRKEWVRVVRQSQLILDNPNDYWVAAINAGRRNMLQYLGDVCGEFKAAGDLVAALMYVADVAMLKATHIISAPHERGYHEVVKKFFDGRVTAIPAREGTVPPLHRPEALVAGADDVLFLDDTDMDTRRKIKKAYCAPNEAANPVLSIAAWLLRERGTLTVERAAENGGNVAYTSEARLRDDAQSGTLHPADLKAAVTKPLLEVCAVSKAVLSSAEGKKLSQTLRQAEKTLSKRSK

[8] = molecular target: T4, Tyrosyl-tRNA synthetase, putative (Trypanosoma cruzi (strain CL Brener)); assay: Trypanosoma cruzi tyrosyl tRNA synthetase (TcYRS) SOP; assay type: functional; details: 30 µM
[9] = molecular target: Chromo domain-containing protein 1 (Saccharomyces cerevisiae (strain ATCC 204508 / S288c) (Baker's yeast)) (UniProt P32657); assay: ScCHD-1 Enzyme Inhibition Assay; assay type: functional; details: 30 µM; note: in the data most compounds retested in dose-response had high values
Chain of Chromo domain-containing protein 1 (Saccharomyces cerevisiae (strain ATCC 204508 / S288c) (Baker's yeast)) (P32657 whole entry, the tested form may be a part): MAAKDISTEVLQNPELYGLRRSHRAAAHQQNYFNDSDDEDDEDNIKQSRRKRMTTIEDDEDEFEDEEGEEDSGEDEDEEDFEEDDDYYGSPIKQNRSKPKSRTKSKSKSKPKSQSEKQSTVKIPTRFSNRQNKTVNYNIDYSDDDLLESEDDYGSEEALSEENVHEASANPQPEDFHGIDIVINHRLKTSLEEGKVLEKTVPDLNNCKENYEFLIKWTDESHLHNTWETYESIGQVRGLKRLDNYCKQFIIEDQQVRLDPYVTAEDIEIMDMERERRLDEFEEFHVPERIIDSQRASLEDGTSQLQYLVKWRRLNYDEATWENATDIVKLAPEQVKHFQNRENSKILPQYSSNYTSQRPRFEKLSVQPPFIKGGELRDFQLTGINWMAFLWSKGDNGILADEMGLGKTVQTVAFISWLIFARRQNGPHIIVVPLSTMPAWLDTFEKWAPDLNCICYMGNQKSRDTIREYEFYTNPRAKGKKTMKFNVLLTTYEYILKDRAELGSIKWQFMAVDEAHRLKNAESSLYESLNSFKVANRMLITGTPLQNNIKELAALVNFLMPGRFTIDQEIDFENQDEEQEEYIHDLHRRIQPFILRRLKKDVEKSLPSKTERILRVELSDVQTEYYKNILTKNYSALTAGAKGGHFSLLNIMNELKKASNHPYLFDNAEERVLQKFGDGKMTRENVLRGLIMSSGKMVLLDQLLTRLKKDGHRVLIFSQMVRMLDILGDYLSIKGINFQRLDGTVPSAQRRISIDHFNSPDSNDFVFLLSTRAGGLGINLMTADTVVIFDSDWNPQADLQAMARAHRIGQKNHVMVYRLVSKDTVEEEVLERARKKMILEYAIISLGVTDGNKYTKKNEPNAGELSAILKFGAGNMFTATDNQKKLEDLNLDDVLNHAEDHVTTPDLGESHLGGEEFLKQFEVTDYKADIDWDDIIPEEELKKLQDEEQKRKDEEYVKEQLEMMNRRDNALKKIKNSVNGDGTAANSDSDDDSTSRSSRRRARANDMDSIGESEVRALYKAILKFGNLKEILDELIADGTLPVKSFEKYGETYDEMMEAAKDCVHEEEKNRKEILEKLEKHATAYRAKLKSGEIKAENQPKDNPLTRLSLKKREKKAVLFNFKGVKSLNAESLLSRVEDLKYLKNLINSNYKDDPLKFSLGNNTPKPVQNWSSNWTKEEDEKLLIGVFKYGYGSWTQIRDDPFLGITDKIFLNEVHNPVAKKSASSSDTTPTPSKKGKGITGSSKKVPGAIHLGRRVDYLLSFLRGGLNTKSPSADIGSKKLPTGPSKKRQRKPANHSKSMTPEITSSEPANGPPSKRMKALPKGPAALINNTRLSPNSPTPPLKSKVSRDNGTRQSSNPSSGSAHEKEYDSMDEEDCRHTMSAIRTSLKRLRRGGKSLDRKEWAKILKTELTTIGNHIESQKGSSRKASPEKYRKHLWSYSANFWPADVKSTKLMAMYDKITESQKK

Chain of Protein translocase subunit SecA (Escherichia coli (strain K12)) (P10408 whole entry): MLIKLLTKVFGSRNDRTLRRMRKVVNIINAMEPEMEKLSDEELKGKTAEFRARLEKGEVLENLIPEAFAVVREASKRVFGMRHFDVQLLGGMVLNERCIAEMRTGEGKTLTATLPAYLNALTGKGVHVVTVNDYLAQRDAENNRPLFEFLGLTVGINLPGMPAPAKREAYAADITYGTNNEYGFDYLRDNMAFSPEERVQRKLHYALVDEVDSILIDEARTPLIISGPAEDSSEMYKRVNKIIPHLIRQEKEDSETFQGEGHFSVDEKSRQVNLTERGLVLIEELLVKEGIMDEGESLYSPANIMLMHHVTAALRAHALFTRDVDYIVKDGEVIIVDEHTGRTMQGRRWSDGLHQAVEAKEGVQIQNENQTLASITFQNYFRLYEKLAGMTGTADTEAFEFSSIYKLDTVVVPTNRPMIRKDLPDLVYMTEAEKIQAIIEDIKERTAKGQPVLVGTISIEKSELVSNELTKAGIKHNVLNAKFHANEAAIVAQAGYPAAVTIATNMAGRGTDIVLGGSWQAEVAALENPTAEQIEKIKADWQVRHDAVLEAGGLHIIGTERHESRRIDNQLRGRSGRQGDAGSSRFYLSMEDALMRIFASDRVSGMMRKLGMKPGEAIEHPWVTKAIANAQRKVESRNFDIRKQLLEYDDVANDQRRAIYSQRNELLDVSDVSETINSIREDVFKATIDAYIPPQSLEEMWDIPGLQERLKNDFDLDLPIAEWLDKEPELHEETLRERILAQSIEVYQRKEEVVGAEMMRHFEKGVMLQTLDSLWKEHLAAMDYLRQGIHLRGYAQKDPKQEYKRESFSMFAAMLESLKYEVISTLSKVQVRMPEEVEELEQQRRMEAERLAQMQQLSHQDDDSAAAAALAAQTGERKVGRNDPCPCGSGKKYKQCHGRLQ
Chain of Sialic acid-binding Ig-like lectin 9 (Homo sapiens) (Q9Y336 whole entry): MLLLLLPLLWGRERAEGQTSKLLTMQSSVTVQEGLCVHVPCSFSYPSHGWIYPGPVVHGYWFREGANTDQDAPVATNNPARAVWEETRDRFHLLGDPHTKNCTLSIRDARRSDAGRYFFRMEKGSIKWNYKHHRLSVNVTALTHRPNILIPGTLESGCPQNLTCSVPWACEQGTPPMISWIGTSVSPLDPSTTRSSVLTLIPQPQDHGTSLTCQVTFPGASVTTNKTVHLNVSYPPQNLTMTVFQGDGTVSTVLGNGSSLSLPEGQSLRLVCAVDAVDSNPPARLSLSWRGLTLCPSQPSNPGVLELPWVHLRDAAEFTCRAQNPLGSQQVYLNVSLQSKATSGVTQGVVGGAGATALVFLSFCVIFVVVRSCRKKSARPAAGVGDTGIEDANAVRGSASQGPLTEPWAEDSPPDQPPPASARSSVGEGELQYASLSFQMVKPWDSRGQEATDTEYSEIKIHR

| SMILES | Percent Effect [1] [%] | Percent Effect [2] [%] | Percent Effect [3] [%] | Percent Effect [4] [%] | Percent Effect (Trypanosoma cruzi) [%] | Percent Effect [5] [%] | Percent Effect [6] [%] | Percent Effect (Homo sapiens) [%] | Percent Effect [7] [%] | Percent Effect [8] [%] | Percent Effect [9] [%] |
| --- | --- | --- | --- | --- | --- | --- | --- | --- | --- | --- | --- |
| CN(C(=O)Cc1ccc2c(c1)OCCO2)C1CCCC1 | 3.58 | 10.5 | 1.6 | -8.7 | -3.8 | -7.1 | 3.55 | 14.1 | 3.19 | 10.4 | -0.571 |
| COC(=O)N1CCCN(C(=O)NCc2ccc(Cl)s2)CC1 | -1.83 | 16.5 | 4.69 | -2.7 | 0.308 | -4.09 | 12.9 | 19.3 | 7.29 | 15.2 | -27.7 |
| O=C(CCc1nccs1)N1CCN(c2ccc(Br)cn2)CC1 | -7.37 | 7.79 | 14.3 | -8.09 | -1.27 | -1.05 | -4.12 | 31.4 | 2.86 | 7.06 | -21.6 |
| CCCc1nc(C(C)(C)NC(=O)C2CC(=O)N(CC3CC3)C2)no1 (stereo unspecified) | -3.09 | 10.8 | -4.68 | -4.84 | -6.78 | 2.4 | -5.75 | 14.8 | 2.97 | 11 | 5.6 |
| CCCOc1ccc(CNC(=O)N2CCC(C(N)=O)C2)cc1 (stereo unspecified) | -0.765 | 22.8 | -8.41 | -9.27 | -2.36 | 2.28 | 5.82 | -21.1 | 4.43 | 13.9 | -2.35 |
| CC(=O)N1CCC2(CC1)CC[C@@]1(C(=O)N(C)C)CN(S(C)(=O)=O)C[C@@H]21 | 0.456 | 18.9 | -1.01 | 10.2 | 2.83 | 12.7 | 4.38 | 28.4 | 3.23 | 18.5 | -8.55 |
| COCC(c1cccc(C(F)(F)F)c1)N(C)C(=O)c1ccncc1 (stereo unspecified) | -4.42 | 21.1 | -0.328 | -2.24 | 8.46 | -4.21 | 23.2 | 26.2 | 8.33 | 21.9 | -14.7 |
| Cc1cnn(CC(C)NCc2csc(-c3ccco3)n2)c1 (stereo unspecified) | -3.81 | -3.8 | 10.6 | -3.77 | -5.44 | -3.66 | 10.1 | 18.9 | 11.5 | 2.53 | -23.7 |
| Cc1cnn(CC2CN(c3ncnc4ccsc34)CCO2)c1 (stereo unspecified) | -2.74 | 2.7 | 4.84 | -10 | 6.05 | -2.5 | 19.7 | 75.7 | 11.9 | 15.8 | -0.587 |
| CCOCc1cccc(S(=O)(=O)N2CCSCC2)c1 | -3.9 | 1.33 | 4.84 | 4.89 | -6.09 | 0.88 | 7.58 | 5.82 | 4.23 | -2.56 | -3.83 |
| O=C(NCC1CC1)[C@H]1C[C@@H]2CCN(Cc3nccs3)C[C@@H]2O1 | -2.59 | 8.11 | 5.76 | -2.2 | 4.4 | -2.23 | 20.7 | 17.8 | 8.65 | 15.4 | 2.01 |
| O=C(c1ccc[nH]1)N1C[C@H]2CC[C@@H]1CN(C1Cc3ccccc3C1)C2 | -0.308 | 8.11 | -3.81 | 12.3 | 3.62 | 23.1 | 10.7 | -4.7 | 6.45 | 18.5 | -2.58 |
| Cc1ccc(C(=O)NC2CCN(Cc3noc(CC(C)C)n3)CC2)s1 | -4.45 | 2.6 | 3.54 | 0.891 | -8.75 | -8.28 | 8.82 | 29.7 | -3.23 | 1.24 | -1.38 |
| Cc1ccc(C(=O)N2Cc3ccccc3C2)cc1N1CCNC1=O | -6.25 | 2.67 | 0.516 | 9.14 | 7.89 | -3.12 | 16.2 | -13.9 | 7.1 | 13.6 | -6.92 |
| O=C(Cc1ccsc1)N1CCC(n2nc(-c3ccco3)ccc2=O)CC1 | -7.59 | 6.76 | 16.2 | 33.6 | -2.17 | -4.41 | 13.9 | -0.185 | 9.68 | 6.49 | -13.4 |
| CN(CCO)Cc1nnc(C2CCN(C3CCCCC3)CC2)n1C | -3.52 | 8 | 0.423 | -0.412 | -3.41 | 2.08 | 18.1 | 10.8 | 2.73 | 11.1 | -6.36 |
| CN(Cc1cnn(C)c1)C(=O)NCc1nnc2n1CCC2 | -4.33 | 10.1 | 2.17 | 6.31 | 4.06 | 1.52 | -0.901 | 3.9 | 5.42 | 8.86 | -6.73 |
| NS(=O)(=O)N1CCc2ccc(NC(=O)Cc3ccc(F)cc3)cc21 | -2.62 | 2.74 | -2.62 | 3.78 | 4.31 | -39.1 | 6.92 | 20.9 | -3.23 | 2.5 | -1.74 |
| CN(C(=O)Cn1nc(-c2ccc(F)cc2)ccc1=O)C1CCS(=O)(=O)C1 (stereo unspecified) | -7.39 | 10.5 | 7.4 | 10.6 | 1.85 | -16.6 | 6.81 | -4.86 | 3.19 | 7.79 | -3.65 |
| O=C(Cc1ccc(F)cc1)NCCNCC1CNc2ccnn2C1 (stereo unspecified) | -1.32 | 18.9 | -4.44 | 24.8 | 10.8 | 10 | 6.72 | 2.03 | 8.99 | 17.1 | -7.92 |
| Cc1ccccc1NS(=O)(=O)c1cc2c(c(C(=O)O)c1)OCCO2 | -8.46 | 7.89 | 0.578 | -1.17 | -7.19 | -6.47 | 5.67 | 2.34 | 2.46 | 1.24 | 3.8 |
